Laboratory results reported in the supplement of paper PMC6522484.
± gives the standard deviation of the averaged measurements.

Key:
DLD1 [1] = test: cell viability (CellTiter-Glo) relative to plate median (fraction of plate median); higher = more viable cells; conditions: 10 µM, treatment time 24 h
How it was run: (§1)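 Colorectal cancer cells expressing a stably transduced lentiviral TCF/Wnt firefly luciferase reporter were treated in 384-well plates with kinase inhibitor library compounds at a final 10 µM for 24 h. Firefly luciferase or CellTiterGlo luminescence was then read on parallel plates. Well signals were normalised to the plate median (webcellHTS2, additive, no log transformation) and averaged over two independent replicates.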

HCT116 [2] = test: as above; conditions: 10 µM; treatment time 24 h; reporter: TCF4/Wnt
How it was run: as §1

SW480 [3] = test: as above; conditions: 10 µM; treatment time 24 h; reporter: 7TFP
How it was run: as §1

DLD1 [4] = test: TCF/Wnt firefly luciferase reporter signal relative to plate median (fraction of plate median); higher = higher Wnt reporter signal; conditions: 10 µM, treatment time 24 h
How it was run: as §1

HCT116 [5] = test: as above; conditions: 10 µM; treatment time 24 h; reporter: TCF4/Wnt
How it was run: as §1

SW480 [6] = test: as above; conditions: 10 µM; treatment time 24 h; reporter: 7TFP
How it was run: as §1

Row | SMILES | cell viability (DLD1 [1]; reporter: 7TFP) | cell viability (DLD1 [1]; reporter: TCF4/Wnt) | cell viability (HCT116 [2]) | cell viability (SW480 [3]) | TCF/Wnt firefly luciferase reporter signal (DLD1 [4]; reporter: 7TFP) | TCF/Wnt firefly luciferase reporter signal (DLD1 [4]; reporter: TCF4/Wnt) | TCF/Wnt firefly luciferase reporter signal (HCT116 [5]) | TCF/Wnt firefly luciferase reporter signal (SW480 [6])
1 | O=C(O)[C@]1(Cc2cccc(Nc3nccs3)n2)CC[C@@H](Oc2cccc(Cl)c2F)CC1 | 1.08 ± 0.092 | 1.02 ± 0.014 | 0.959 ± 0.057 | 1.14 ± 0.014 | 0.824 ± 0.061 | 0.857 ± 0.2 | 0.568 ± 0.44 | 0.742 ± 0.0071
2 | Nc1nc(N)c2nc(-c3cccc(O)c3)c(-c3cccc(O)c3)nc2n1 | 1.06 ± 0.035 | 1.02 ± 0.029 | 1.22 ± 0.035 | 0.959 ± 0.025 | 1.08 ± 0.071 | 1.17 ± 0.057 | 1.23 ± 0.11 | 1.04 ± 0.14
3 | Oc1cccc(-c2nc(N3CCOCC3)c3oc4ncccc4c3n2)c1 | 0.906 ± 0.036 | 0.917 ± 0.038 | 0.862 ± 0.15 | 1.12 ± 0.05 | 0.717 ± 0.061 | 0.954 ± 0.093 | 0.869 ± 0.012 | 1.1 ± 0.24
4 | Nc1ncnc2c1c(-c1cnc3[nH]ccc3c1)nn2C1CCCC1 | 0.8 ± 0.14 | 0.862 ± 0.063 | 0.489 ± 0.15 | 0.967 ± 0.15 | 0.322 ± 0.033 | 0.51 ± 0.084 | 0.21 ± 0.035 | 0.562 ± 0.064
5 | COc1cccc2cc(-c3nc([C@H]4CC[C@H](C(=O)O)CC4)n4ncnc(N)c34)[nH]c12 | 1.03 ± 0.093 | 1.02 ± 0.056 | 0.816 ± 0.0042 | 1.19 ± 0.11 | 0.442 ± 0.061 | 0.449 ± 0.098 | 0.6105 ± 0.00071 | 0.83 ± 0.069
6 | CN1CCN(c2nc(C3=C(c4c[nH]c5ccccc45)C(=O)NC3=O)c3ccccc3n2)CC1 [Sotrastaurin (AEB071)] | 1.08 ± 0.092 | 1.045 ± 0.0071 | 1.03 ± 0.13 | 0.914 ± 0.1 | 1.54 ± 0.05 | 1.52 ± 0.28 | 1.33 ± 0.83 | 0.983 ± 0.63
7 | CCCS(=O)(=O)Nc1ccc(F)c(C(=O)c2c[nH]c3ncc(-c4ccc(Cl)cc4)cc23)c1F [Vemurafenib (PLX4032)] | 1.19 ± 0.13 | 0.976 ± 0.023 | 1.2 ± 0.05 | 0.878 ± 0.042 | 1.14 ± 0.028 | 0.939 ± 0.015 | 1.155 ± 0.0071 | 0.866 ± 0.11
8 | COc1ccc(-c2ccc3c(N4CCOC[C@@H]4C)nc(N4CCOC[C@@H]4C)nc3n2)cc1CO | 0.94 ± 0.14 | 0.921 ± 0.033 | 0.823 ± 0.12 | 1.17 ± 0.099 | 0.34 ± 0.042 | 0.4795 ± 0.0021 | 0.567 ± 0.08 | 0.829 ± 0.035
9 | COC(=O)c1ccc2c(C(=Nc3ccc(N(C)C(=O)CN4CCN(C)CC4)cc3)c3ccccc3)c(O)[nH]c2c1 [BIBF1120 (Vargatef)] | 1.21 ± 0.18 | 1.04 ± 0.014 | 1.06 ± 0.028 | 1.125 ± 0.0071 | 1.35 ± 0.035 | 1.03 ± 0.18 | 0.749 ± 0.54 | 0.895 ± 0.53
10 | CC(C)(C)c1nc(-c2cccc(NS(=O)(=O)c3c(F)cccc3F)c2F)c(-c2ccnc(N)n2)s1 | 1 ± 0.051 | 0.981 ± 0.042 | 1.055 ± 0.0071 | 1.06 ± 0.064 | 1.18 ± 0.071 | 1.05 ± 0.05 | 0.931 ± 0.47 | 1.75 ± 0.014
